# According to PubChem BioAssay:
# Experiment: hepatitis C replication reporter changes, two-sided – Huh7 cells, luciferase reporter, HCV replication inhibitor project, primary screen (AID 1109);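 also: huh7 hepatoma cells harbouring a luciferase neomycin HCV replicon reporter; luciferase luminescence as measure of HCV replicon replication; test concentration not given here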
# Details: Huh7 HCV replicon luciferase reporter, 48 h; higher = more signal
row,Structure (SMILES),z-score
1,COC(=O)[C@H]1N=C(c2ccc(OCCCO)cc2)O[C@H]1c1ccccc1CN=[N+]=[N-],-2.03
2,C[N+](C)(C)CCCCNC(=O)[C@H]1C[C@H]2C(=O)NCC(=O)N2[C@H]1c1ccc(O)cc1,-0.463
3,CN(C)CCCCCCNC(=O)[C@@H]1C[C@@H]2C(=O)NCC(=O)N2[C@@H]1c1ccc(O)cc1,0.589
4,COc1ccc(C#Cc2ccc3c(c2)[C@]2(C(=O)N3)[C@H](c3ccc(OCCO)cc3)N3[C@H](c4ccccc4)[C@H](c4ccccc4)OC(=O)[C@H]3[C@@H]2C(=O)N2CCN(c3ncccn3)CC2)cc1,-1.18
5,[N-]=[N+]=NCc1ccccc1[C@H]1OC(c2ccc(OCCCO)cc2)=N[C@@]1(Cc1ccccc1)C(N)=O,-1.46
6,C#CCOC(=O)N[C@H](C=CCCCC)c1ccccc1,-0.498
7,COc1cccc(C[C@H]2C[C@@H](CO[Si](C(C)C)(C(C)C)C(C)C)N3C(=O)[C@]4(C(C)=O)O[C@]23[C@H]2C(=O)N(C)C(=O)[C@H]24)c1,-3.15
8,C=C(COC)/C(=C/C[C@@H](OC(=O)c1ccncc1)c1cccc(OCCO)c1)c1cc(C(=O)OC)ccc1OC,-4.4
9,C[N+](C)(C)CCCC[C@@H]1NC(=O)[C@@H]2C[C@H](C(=O)NCCCCCNC(=O)CS)[C@H](c3cccc(OCCO)c3)N2C1=O,-0.193
10,CCCCCCCCCCC(O)C1C=CC2C(=O)NC(=O)C2N1Nc1ccccn1 (stereo unspecified),-2.64
11,CCOC(=O)C[C@H]1[C@H](OC(=O)c2ccc(C(=O)c3ccccc3)cc2)[C@@H](NC(=O)C2CCCCC2)c2cc(OCCCO)ccc2N1C(=O)Cc1ccc(OC)cc1,-1.96
12,COc1ccc([Si](C)(C)[C@@H]2[C@@H](CCO)O[C@]3(C(=O)N(Cc4ccc(N5C(=O)c6ccccc6Oc6ccccc65)cc4)c4ccccc43)[C@H]2C)cc1,-4.95
13,O=C1O[C@@H](c2ccccc2)[C@@H](c2ccccc2)N2[C@@H](c3ccc(O)cc3)[C@]3(C(=O)Nc4ccc(C#CC5(O)CCCCCC5)cc43)[C@@H](C(=O)N3CCN(c4ncccn4)CC3)[C@H]12,-0.843
14,COCCCNC(=O)[C@@]1(C)c2ccccc2C(=O)N(c2ccc(C)cn2)[C@H]1c1ccc(CO)cc1,-0.0063
15,COc1ccc([Si](C)(C)[C@H]2[C@H](CCO)O[C@@]3(C(=O)N(Cc4cccc(N5CCOC5=O)c4)c4ccccc43)[C@@H]2C)cc1,-4.39
16,O=C(N1CCOCC1)[C@@]1(CCS(=O)(=O)c2ccccc2)COC(c2ccc(OCCCO)cc2)=N1,-1.18
17,COCCOC(=O)N1C(=O)[C@@]2(c3cc(C#Cc4ccc(OC)cc4)ccc31)[C@H](C(N)=O)[C@H]1C(=O)O[C@H](c3ccccc3)[C@H](c3ccccc3)N1[C@@H]2c1ccc(OCCO)cc1,-2.25
18,C=C[C@H](C)[C@H](OC(=O)Nc1ccc(SC)cc1)c1ccc(O)c2ccccc12,-0.766

row,Structure (SMILES),z-score
1,C=C(CCCC)/C(=C/C[C@H](OC(=O)c1ccncc1)c1ccc(CO)o1)c1cc(C(=O)OC)ccc1OC,-1.93
2,CN1C(=O)C2C=CC(C(O)c3cccc4ccccc34)N(NC(=O)OC(C)(C)C)C2C1=O (stereo unspecified),-0.602
3,COc1cc2c(cc1OC)CN(C(=O)[C@@H]1[C@H]3C(=O)O[C@H](c4ccccc4)[C@H](c4ccccc4)N3[C@H](c3ccc(OCCO)cc3)[C@@]13C(=O)Nc1ccc(C#CCCO)cc13)CC2,-1.53
4,NCCCCCCNC(=O)[C@H]1C[C@H]2C(=O)N3CCC[C@H]3C(=O)N2[C@H]1c1ccc(O)cc1,0.0433
5,C[C@H]1NC(=O)C([C@@H](C)OCc2ccccc2)NC(=O)[C@@]23C(=O)N[C@@H](Cc4ccccc4)C2[C@H](C)[C@@]2(C)O[C@H]2C3/C=C/CC/C=C/CNC1=O (stereo partly specified),-0.631
6,O=C1O[C@@H](c2ccccc2)[C@@H](c2ccccc2)N2[C@@H](c3ccc(O)cc3)[C@]3(C(=O)Nc4ccc(C#CC5=CCCCC5)cc43)[C@@H](C(=O)Nc3nc4ccccc4s3)[C@H]12,-0.99
7,CC(C)(C)N1CC=CC23O[C@@H]4C=CCCOC(=O)C4[C@H]2C(=O)N(CCCO)[C@@H]3C1=O (stereo partly specified),-1.17
8,CN(C)CCCCNC(=O)[C@H]1C[C@H]2C(=O)N[C@@H](CCCC[N+](C)(C)C)C(=O)N2[C@H]1c1cccc(OCCO)c1,-0.156
9,CCCCC(CC)C(O)C1C=CC2C(=O)NC(=O)C2N1Nc1ccccn1 (stereo unspecified),-0.201
10,C[N+](C)(C)CCCCCCNC(=O)[C@@H]1C[C@@H]2C(=O)NCC(=O)N2[C@@H]1c1cccc(OCCO)c1,1.99
11,CCCCC=C[C@@H](NC(=O)CCc1ccccc1)c1ccccc1,-2.6
12,C[N+](C)(C)CCCCCCNC(=O)[C@H]1C[C@H]2C(=O)N3CCC[C@H]3C(=O)N2[C@H]1c1cccc(OCCO)c1,0.609
13,COc1cccc(C)c1NC(=O)O[C@H]1[C@H](OC(=O)Nc2ccccc2)[C@H](OC(=O)Nc2ccccc2)[C@@H](OC)O[C@@H]1CO,-2.96
14,CC(C)NC(=O)[C@@]1(Cc2ccccc2I)c2ccccc2C(=O)N(Cc2ccccc2C(F)(F)F)[C@H]1c1ccc(CO)cc1,-1.47
15,COCCCNC(=O)[C@@]1(Cc2ccccc2CN=[N+]=[N-])N=C(c2ccc(OCCCO)cc2)O[C@H]1c1ccccc1N=[N+]=[N-],-2.3
16,C=C(C)[C@@H]1CC=C(C(O)C2C=CC3C(=O)N(C4CCCCC4)C(=O)C3N2Nc2ccc(OC)cc2)CC1 (stereo partly specified),-1.19
17,C=CCC(OC(C)=O)[C@@H]1[C@@H](N(Cc2ccc(-c3ccccc3)cc2)C(=O)Cc2ccc(OC)cc2)c2cc(OCCCO)ccc2N1C(=O)c1ccc(-c2ccccc2)cc1 (stereo partly specified),0.257
18,CC(C)=CCCC(C)=CC(O)C1C=CC2C(=O)N(c3ccccc3)C(=O)C2N1Nc1ccc([N+](=O)[O-])cc1 (stereo unspecified),-0.135
